Source: PubChem BioAssay (National Center for Advancing Translational Sciences (NCATS))
CtBP-E1A inh = CtBP/E1A binding inhibition; AlphaScreen GST-E1A/His-CtBP binding, 1536-well; active compounds read low; activity change, % (concentration not given with the values); actives 0.49% (n = 340,000); AID 651724; in the data active = activity change below about -65%; inconclusive = mostly about -30% to -63%
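GST-E1A and His-tagged CtBP (125 nM each as 5X stock) were preincubated with pin-transferred compound for 2 h at 37 °C in the dark, then glutathione donor and nickel acceptor beads were added for 1 h before AlphaScreen reading.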
L3MBTL1 inh = blocks human L3MBTL1; AlphaScreen L3MBTL1–H3K9me1 peptide binding; Potency, µM (doses to about 57.1 µM), for the others: at the highest dose activity, negative = inhibition, actives largely listed as inhibitors; actives 0.66% (n = 230,000); AID 485360; also: potency is read from the fitted curve at half-maximal effect; nearly all actives have a fitted effect of over 60% in size
Target sequence (Q9Y468 whole entry, looked up): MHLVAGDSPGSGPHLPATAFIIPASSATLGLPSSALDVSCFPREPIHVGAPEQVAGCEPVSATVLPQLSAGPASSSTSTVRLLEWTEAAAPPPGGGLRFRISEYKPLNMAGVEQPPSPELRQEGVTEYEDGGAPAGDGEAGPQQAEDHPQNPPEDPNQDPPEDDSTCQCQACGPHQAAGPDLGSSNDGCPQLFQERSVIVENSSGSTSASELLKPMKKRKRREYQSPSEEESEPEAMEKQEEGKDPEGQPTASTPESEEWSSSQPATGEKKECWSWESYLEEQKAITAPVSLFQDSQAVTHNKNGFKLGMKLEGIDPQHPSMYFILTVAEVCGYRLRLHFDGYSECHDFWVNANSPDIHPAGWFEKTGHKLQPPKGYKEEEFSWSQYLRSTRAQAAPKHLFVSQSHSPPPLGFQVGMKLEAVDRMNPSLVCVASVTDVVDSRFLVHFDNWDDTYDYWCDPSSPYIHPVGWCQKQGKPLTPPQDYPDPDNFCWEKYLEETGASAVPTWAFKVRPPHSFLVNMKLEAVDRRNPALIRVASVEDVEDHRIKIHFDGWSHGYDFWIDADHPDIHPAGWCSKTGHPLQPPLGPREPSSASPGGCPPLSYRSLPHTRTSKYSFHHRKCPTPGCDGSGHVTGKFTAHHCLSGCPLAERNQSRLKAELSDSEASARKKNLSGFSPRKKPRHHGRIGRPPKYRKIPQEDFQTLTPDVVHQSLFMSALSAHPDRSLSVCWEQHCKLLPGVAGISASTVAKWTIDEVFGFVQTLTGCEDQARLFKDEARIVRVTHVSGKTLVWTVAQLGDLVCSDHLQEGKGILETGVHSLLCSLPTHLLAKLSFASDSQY
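Read-out is AlphaScreen signal from streptavidin donor and nickel chelate acceptor beads (10 ug/mL final each) bridging L3MBTL1 (50 nM) and biotinylated K9-monomethylated H3(1-15) peptide (75 nM), after 30 min compound exposure at room temperature.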
Six1-Eya2 inh = blocks human Six1 binding to Eya2. Q15475+O00167. AlphaScreen GST-Six1/His-Eya2 binding, biochemical; active compounds read low. activity change, % (concentration not given with the values). actives 0.56% (n = 360,000). AID 651725; in the data active = activity change below about -65%; inconclusive = mostly about -30% to -63%
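AlphaScreen luminescence read after one hour at 37 °C in darkness. Pin-transferred compounds met GST-Six1 and His-Eya2 protein (5X stock 250 nM/500 nM) plus glutathione donor and Ni-chelate acceptor beads (5X, 50 ug/mL).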
Eya2 phos inh = inhibitors of human Eya2 phosphatase activity | O00167 | recombinant Eya2, OMFP fluorescence dephosphorylation (OMFP is methylfluorescein phosphate) | Potency, µM (series often up to 76.9 µM), inactives show top-dose activity, negative = inhibition, actives largely listed as inhibitors | actives 0.006% (n = 330,000) | AID 488837; also: potency is read from the fitted curve at half-maximal effect
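Eya2 protein (added as 0.2 uM solution) was preincubated with compound for 10 min at ambient temperature in 50 mM HEPES pH 7.5, 50 mM NaCl, 5 uM MgCl2, 0.05% BSA, 1 mM DTT. OMFP (added at 50 uM) then reacted 10 min; fluorescence read at 485/525 nm.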
USP2a block = blocks human ubiquitin-specific protease USP2a; USP2 core, Ub-CHOP2 coupled fluorogenic reporter, 485/531; Potency, µM (titrated, usually from 38.3 µM), for the others: top-dose activity change, negative = inhibition, most hits filed as inhibitors; actives 0.01% (n = 330,000); AID 463254;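 also: potency is read from the fitted curve at half-maximal effect; plate controls were DMSO wells for no effect and full inhibition by NEM control for full effect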
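Cell-free coupled assay: 10nM USP2 core preincubated 30min RT with compound in Tris-HCl pH 8.0/CaCl2/CHAPS buffer, then 25nM Ub-CHOP2 and 25nM reporter substrate; fluorescence (Ex 485/Em 531) read after 60min RT, normalized to NEM inhibition, concentration-response curves fitted.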
uPA generation = inhibitors of cell surface uPA generation; cell surface uPA generation assay, qHTS; actives 0.31% (n = 330,000); Potency, µM (titrated, usually from 38.3 µM), for the others: at the highest dose activity change, negative = inhibition, actives largely listed as inhibitors; AID 540303; active = well fitted inhibition curve with a large enough effect; inconclusive = small, poorly fitted or top-dose-only effect; inactive = no such curve, though single readings can be large or run the other way; tested in mouse RAW 264.7 cells; also: potency is read from the fitted curve at half-maximal effect; nearly all actives have a fitted effect of over 55% in size
Starred values were filed as active, the others as inactive; ? = inconclusive; . = not tested or not shown; [ ] = another dose, or the depositor's remark. Rows were chosen to be rich in hits. Some 1.2% of all compounds tested hit in one or more screens of this group. Unless noted, calls follow the shape of the dose curve; as a rule, active = well fitted curve in the direction sought with a large enough effect; inconclusive = small, poorly fitted or top-dose-only effect, or another doubt; inactive = no such curve, though single readings can be large; an effect the other way counts as inactive or inconclusive. Unless noted, % is scaled to controls: 0 for no effect and ±100 for the full control effect.

SMILES	CtBP-E1A inh	L3MBTL1 inh	Six1-Eya2 inh	Eya2 phos inh	USP2a block	uPA generation
O=S(=O)(O)c1cc(O)c2ccc(Nc3ccccc3)cc2c1	5	.	?	.	.	0%
CCOc1ccc(N(CC(=O)Nc2cccc(F)c2)S(=O)(=O)c2c(C)noc2C)cc1	-1	9%	1	5%	-3%	?
Cc1ccc(NC2=C(Cl)C(=O)c3ccccc3C2=O)cc1	11	-6%	-10	-2%	0%	-2%
C/C(=N\NC(=O)CSCc1ccccc1Cl)c1cc(O)ccc1O	-24	-29%	?	4%	1%	2.5µM*
Cc1ccc(Nc2ccc(N)cc2S(=O)(=O)O)cc1	.	?	-10	10%	6%	-7%
CCn1nc(NC(=O)Cc2ccc(OC)cc2)c2cc3cccc(C)c3nc21	12	17%	20	-1%	0%	1%
CCOc1ccccc1NC(=O)CCCNC(=O)Cn1cnc2sc(C)c(C)c2c1=O	0	.	-1	0%	3%	8%
C/C(=N\OCC(=O)N/N=C/c1ccccc1O)c1cccs1	-67*	.	?	-14%	2%	-7%
COC(=O)c1ccc(S(=O)(=O)N2CCN(C(c3ccccc3)c3ccccc3)CC2)n1C	-12	.	-7	-4%	4%	-23%
Cc1ccc(S(=O)(=O)/N=C2\C=C(NS(=O)(=O)c3ccccc3)C(=O)c3ccccc32)cc1	-28	.	?	.	.	-1%
Cc1ccc(OCC(=O)N/N=C/c2cccc3cccnc23)cc1	-90*	.	-77*	-3%	-4%	5%
CCC1=NN(C(=O)c2cccc(Br)c2)C(O)(c2ccc(Br)cc2)C1 (centres undefined)	-7	28µM*	-9	1%	-7%	-23%
COc1cc2oc3cc(C#Cc4ccc(N)cc4)ccc3c(=O)c2cc1OC	10	.	22	.	.	4µM*
Cc1nc2ccccc2n1CC(=O)OCC(=O)N1CCC(C)CC1	5	-4%	5	4%	2%	-5%
CSc1nc(N)n2nc(C)cc2n1	-92*	.	-89*	.	.	.
COc1cccc(/C=N/NC(=O)CNC(=O)c2ccc3c(c2)OCCO3)c1O	?	13%	-88*	2%	0%	-10%
CNc1nc(NCc2ccc(N(C)C)cc2)c2sccc2n1	?	.	-67*	.	.	.
CCOc1cc(CNc2ccc(N3CCCCC3)cc2)cc(Br)c1OCC(=O)NC(C)(C)C	?	28µM*	?	-14%	3%	-3%
COc1cc(/C=N/NC(=O)CNC(=O)c2ccncc2)ccc1O	-1	.	0	6%	-1%	5%
Cc1cc(C)c(S(=O)(=O)/N=C2\C=C(Nc3ccc(C(=O)O)cc3)C(=O)c3ccccc32)c(C)c1	-72*	.	?	-28%	-11%	-5%
COc1ccc(CCC(=O)OCC(=O)Nc2ccccc2)cc1	3	.	11	1%	-1%	5%
O=C(O)C1Nc2ccc(Br)cc2C2C=CCC12 (centres undefined)	.	.	-6	5%	-1%	-5%
COc1cc(O)c(C(=O)/C=C/c2ccccc2)c(OC)c1	0	.	-1	5%	-9%	8.9µM*
COc1ccc(-c2csc(Nc3ccc(S(=O)(=O)Nc4cc(OC)nc(OC)n4)cc3)n2)cc1	-21	-11%	-17	-23%	?	5%
COc1ccccc1NC(=O)CSc1n[nH]c(-c2ccccn2)n1	-90*	.	-95*	13%	3%	.
SMILES	CtBP-E1A inh	L3MBTL1 inh	Six1-Eya2 inh	Eya2 phos inh	USP2a block	uPA generation
Fc1ccc(N2CCN(c3nc(CN4CCOCC4)nc4scc(-c5ccccc5)c34)CC2)cc1	.	16µM*	-7	?	-3%	?
CN(C)c1ccc(CNC(=O)C2Cc3c(-c4ccccc4Oc4ccccc4)ccnc3O2)cc1 (centres undefined)	?	.	-66*	.	.	.
COCc1cc(C)nc(OCC(=O)N/N=C/c2cccc(OC)c2)c1C#N	6	6%	-2	-30%	3%	-5%
Cc1ccc(NC2=C/C(=N\S(=O)(=O)c3cccs3)c3ccccc3C2=O)c(C)c1	-85*	3.2µM*	-84*	-24%	-5%	-13%
O=C(CN1C(=O)NC2(CCCC2)C1=O)Nc1ccc(F)c([N+](=O)[O-])c1	-11	.	-13	-7%	6%	0%
CC(=C/C(=O)O)/C=C/c1ccc(Cl)o1	0	10µM*	-27	-4%	4%	2%
COc1ccccc1OCC(=O)Nc1ccc(C(=O)Nc2ccccc2C(=O)O)cc1	2	.	?	.	.	.
O=C(COc1cccc2cccnc12)N/N=C/c1ccccc1O	-25	4%	-18	-5%	-1%	6%
CN(C)c1cccc2c1C(=O)c1ccccc1C2=O	-85*	25µM*	-86*	-12%	1%	-3%
CCC(C)N1CNc2c(c(=O)[nH]c(=S)n2-c2cccc(C)c2)C1 (centres undefined)	14	3%	9	-2%	1%	-3%
O=C(NC(c1ccc(Cl)cc1)c1cc(Cl)c2cccnc2c1O)c1cccnc1 (centres undefined)	-4	9%	-17	0%	3%	0%
Clc1ccc(CSc2nc3ccncc3[nH]2)cc1	5	.	1	-7%	-4%	0.45µM*
Cc1occc1C(=O)N/N=C/c1c(O)ccc2ccccc12	-28	.	-23	-4%	-8%	-13%
CC(=O)Nc1ccc(S(=O)(=O)N2c3ccc(F)cc3CCC2C)cc1 (centres undefined)	-3	.	-5	.	.	4.5µM*
C#CCSc1nnc(-c2cccc3ccccc23)o1	36	.	22	.	.	.
Nc1ccc2c(c1Cl)C(=O)c1ccc(N)c(Cl)c1C2=O	.	?	-78*	-1%	4%	-10%
COc1ccc(C(=O)N2C(=O)c3ccc(N)cc3C2=O)cc1	2	21%	-8	4%	-1%	-7%
O=C(N/N=C/c1cn(-c2cccs2)nc1-c1ccccc1)c1ccccc1O	-76*	6%	-78*	7%	-20%	-16%
O=C(NNC1=NS(=O)(=O)c2ccccc21)c1ccc([N+](=O)[O-])cc1	3	.	7	0%	-1%	-5%
CCc1ccc(OC(=O)/C=C/c2ccco2)cc1	7	-7%	22	9%	2%	-7%
COc1cc(NS(=O)(=O)c2ccc(Nc3nc(-c4ccccn4)cs3)cc2)nc(OC)n1	-76*	-12%	-79*	3%	-1%	0%
Cn1nc(C(=O)OCC(=O)Nc2ccc(F)cc2Cl)c2ccccc2c1=O	4	-2%	-5	5%	1%	2%
